# Experimental data reported in ChEMBL document CHEMBL3988442, “University of Dundee, Small-Polar-MMV Screening Library” (2021).
# Out of some 53,000 compounds screened, about 900 (1.7%) showed an effect of 50% or more. This excerpt belongs to a sample that is enriched for strong results.
# Tested on: Mycobacterium tuberculosis
# Test: Cornell - Phenotypic assay to identify agents that inhibit growth of Mycobacterium tuberculosis
# Format: functional
# Design: scale not given: direction of the effect not stated beside the values
# Conditions: 10 mM as filed; unlikely as a test dose
row,Compound,Percent Effect
1,C1CC(CN2C[C@H]3CC[C@@H]2CN(Cc2noc(C4CCCC4)n2)C3)C1,50.34%
2,O=C(Nc1cccc(CN2CCC(CO)CC2)c1)c1cc(Cl)c[nH]1,-16.48%
3,CCc1cc(NCCS(=O)(=O)N(C)C)nc(N2CCOCC2)n1,22.77%
4,CCC(CO)NCc1ccc(-c2ccc(Br)cc2)o1.Cl (stereo unspecified),52.02%
5,Cc1nnc(C(C)N2CCc3[nH]c4ccccc4c3C2)o1 (stereo unspecified),28.26%
6,COc1ccccc1CN(C)C(=O)CN1CC(n2nc(C)cc2C)C1,65.44%
7,CC(C)=CCCC(C)(O)c1cc(C(N)=O)no1 (stereo unspecified),37.88%
8,Cc1cc2c(=O)n(CCOCCO)cnc2s1,14.22%
9,Cc1noc(C(C)NC(=O)[C@@H](C)NC(=O)OC(C)(C)C)n1 (stereo partly specified),27%
10,CCC(=O)Nc1ccc(F)c(S(=O)(=O)NC(C)(C)C)c1,-2.357%
11,CN(C)CCCNC(=O)c1ccccc1NC(=O)c1ccccc1Cl,2.69%
12,COCCNC(=O)CN1CCCC1c1c(C)nn(C)c1Cl (stereo unspecified),-22.86%
13,CC1CN(c2ccc(CNC(=O)NCCO)cn2)CCO1 (stereo unspecified),2.175%
14,CNC(=O)[C@@H]1CN(C(=O)CCOC)C[C@H]1c1ccnc(N2CCCC2)n1.Cl,43.65%
15,Cc1cc(CN2C[C@@H]3COC[C@@H](C(=O)N4CCCCO4)[C@@H]3C2)oc1C.O=C(O)C(F)(F)F,19.33%
16,COc1ccc(NC(=O)Cn2nc(C)c(C)cc2=O)cc1,-2.402%
17,Cc1nn(C)c2nc(N(C)CCN(C)C3CCCC3)sc12,37.55%
18,CC(C)N1CCC(Cc2cncc(-c3cccc(C(=O)O)c3)n2)CC1,-33.1%
19,Cc1cnn(CC2CCCN2Cc2noc(-c3ccccc3)n2)c1 (stereo unspecified),10.45%
20,c1cnc(N2CCOCC3(CCCN(c4nncs4)C3)C2)cn1 (stereo unspecified),-8.424%
21,Cc1cc(=O)n2ncnc2n1CC(O)c1cc(F)ccc1F (stereo unspecified),-70.76%
22,COc1ccccc1CCN1CCCC(CN(C)Cc2ccc(C)o2)C1 (stereo unspecified),14.72%

row,Compound,Percent Effect
1,CCOc1cc(CN(C)CCCC#N)ccc1OC(F)F,7.532%
2,CN(C)c1ccc(C(=O)N2CCCC2c2cnn(C)c2)cn1 (stereo unspecified),5.002%
3,Fc1ccc(F)c(CN2CCC(c3cnccn3)CC2)c1,-8.862%
4,CCN1CCN(Cc2c(C3CCCC3)[nH]c3ncccc23)CC1,74.68%
5,CCOCC(=O)Nc1ncn(Cc2cccc(Br)c2)n1,-12.98%
6,Cc1noc(CN(CCO)Cc2cc(Br)ccc2F)n1,29.28%
7,CN(C)c1nc2c(c(N3CCc4ccccc4C3)n1)CCNC2,60.07%
8,COCCn1ccc2c(C(=O)NC(C)C)cccc21,10.53%
9,Cc1cc(NC2CCCN(Cc3ccc(F)cc3)C2)n2nc(C)cc2n1 (stereo unspecified),55.74%
10,c1cc(-c2cscn2)cc(N2CCC(NCCc3cccs3)CC2)c1,60.71%
11,COC(=O)CNC(=O)C1CCN(S(C)(=O)=O)CC1,-1.242%
12,COc1ccc(-n2cnc(Cl)c2CO)cc1,11.93%
13,CSc1[nH]c(=O)c(C(=O)N2CCCC2C2CCCC2)cc1C#N (stereo unspecified),65.7%
14,Cc1cccc(SC2CCN(C(=O)CCCn3cnnn3)CC2)c1,50.26%
15,COc1ccc(NC(=O)CCc2c(C)nc3cc(O)nn3c2C)cn1,65.23%
16,CN1CC2(CCCN(Cc3cccc(Oc4ccccc4)c3)C2)OC1=O (stereo unspecified),2.197%
17,NC(=O)c1cnc(NC2CCN(c3ccccc3)CC2)c(Cl)c1,48.08%
18,Cc1nn2c(=O)/c(=C\c3cccs3)sc2nc1=O,10.56%
19,O=C(c1cc(C2CCCCC2)no1)N1C[C@H]2C[C@H](O)C[C@H]2C1,24.89%
20,CCN(CC)C(=O)CSc1nnc(CCNC(=O)OC(C)(C)C)o1,-12.06%
21,CCCNC(=O)Nc1ccc2c(c1)N(S(=O)(=O)CC)CC2,11.66%
22,CC(NC(=O)Cc1ccccc1F)C(=O)N1CCS(=O)(=O)CC1 (stereo unspecified),19.17%

row,Compound,Percent Effect
1,CCS(=O)(=O)NCCNc1cc(-n2cccc2)ncn1,13.54%
2,CCc1c(C(=O)Nc2ccc(F)c(C(=O)NC)c2)cnn1CC(C)C,23.68%
3,CC(=O)NCCC1CCCCN1S(=O)(=O)c1cccc(Cl)c1 (stereo unspecified),-47.8%
4,Cc1nn(C)c(C)c1CC(=O)N1CCCC(CNS(C)(=O)=O)C1 (stereo unspecified),-13.44%
5,Cc1nc(N[C@H]2COC[C@@H]2N2CCCC2)c2cnn(C)c2n1,2.791%
6,Nc1ncc(-c2ccc(Cl)cc2)c(C2CCCNC2)n1 (stereo unspecified),-8.441%
7,Cc1ccc(Br)cc1NC(=O)NCC(O)CO (stereo unspecified),-28.33%
8,CCOC(=O)C(C)NC(=O)CCSc1ccc(F)cc1 (stereo unspecified),72.72%
9,CCCN(CC1CC1)C(=O)Nc1ccc(N2CCSCC2)cc1C,108.2%
10,Cc1nn(C)cc1-c1cc(C(F)(F)F)nc(NC2CCCCC2)n1,22.2%
11,Cc1cc(NC(=O)c2ccc(N3CCOCC3)cc2)[nH]n1,29.03%
12,CC1c2cccn2CCN1C(=O)CCCc1nc(-c2ccco2)no1 (stereo unspecified),8.285%
13,c1cnc(N2CCCC(c3csc(Nc4cnccn4)n3)C2)nc1 (stereo unspecified),29.09%
14,COCCn1cncc1CN1CCCC(C)(c2ccccc2)C1 (stereo unspecified),16.9%
15,Cc1cnn(CC(C)NCc2csc(-c3cccs3)n2)c1 (stereo unspecified),3.673%
16,c1nc(CCNc2nc(C3CC3)nc3c2CCNCC3)c[nH]1,8.345%
17,NC(=O)CN(Cc1ccc(Br)cc1)C(=O)c1ccccn1,-15.26%
18,CCC1CCCCCN1C(=O)c1cc(C#N)c(SC)[nH]c1=O (stereo unspecified),-5.356%
19,CC(=O)c1nn(-c2ccccc2Cl)c(C)c1C(C)=O,14.3%
20,N#Cc1ncn(CCS(=O)(=O)c2ccc(Cl)cc2)n1,-29.79%
21,Cc1cccc(CN2CCN(C(=O)c3cc(C4CC4)[nH]n3)CC2)c1,63.11%
22,O=C(COc1ccc2c(c1)CCC2)N1CCCC1c1ccc[nH]1 (stereo unspecified),107.5%
